High-throughput results: PubChem, several laboratories
PostGolgi ctrl – growth inhibition of yeast control strain, primary screen, counter-screen for post-Golgi transport modulator project | efflux-deficient yeast background strain, growth absorbance A615, 16 h | inhibition, % at 10 µM | hit rate 5% among 98,000 | AID 738, 2007
PostGolgi yeast – phenotypic screen on post-Golgi transport, primary screen. post-Golgi transport phenotypic cell assay. inhibition, % at 10 µM. hit rate 0.9% among 98,000. AID 739, 2007;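 also: yeast cells grown in 1536-well plates; yeast grown about 18 h at 30C before absorbance read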
PLAP act – PLAP enzyme activators, biochemical, luminescence, HTS | purified PLAP enzyme, luminescent substrate read-out; active compounds read high | activation fold at 20 µM | hit rate 1.2% among 96,000 | AID 696, 2007; in the data active = activation fold above about 2
Target sequence (P05187 whole entry, looked up): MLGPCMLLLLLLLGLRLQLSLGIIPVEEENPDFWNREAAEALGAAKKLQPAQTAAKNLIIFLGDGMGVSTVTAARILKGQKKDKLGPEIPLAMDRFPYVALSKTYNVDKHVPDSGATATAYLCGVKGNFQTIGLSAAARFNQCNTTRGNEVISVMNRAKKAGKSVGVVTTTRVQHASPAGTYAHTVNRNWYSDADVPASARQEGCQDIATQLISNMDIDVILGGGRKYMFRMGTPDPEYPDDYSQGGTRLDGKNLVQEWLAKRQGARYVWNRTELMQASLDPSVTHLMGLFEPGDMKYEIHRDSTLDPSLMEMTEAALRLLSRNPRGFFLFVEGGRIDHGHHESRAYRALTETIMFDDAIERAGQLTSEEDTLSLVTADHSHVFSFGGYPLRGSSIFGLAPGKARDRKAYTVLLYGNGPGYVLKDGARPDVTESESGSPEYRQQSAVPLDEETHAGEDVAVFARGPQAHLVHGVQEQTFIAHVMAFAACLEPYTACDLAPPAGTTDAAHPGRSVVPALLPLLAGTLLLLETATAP
Cav32 inh – Cav3.2 calcium influx blockers – cell-based, Fluo-4 calcium fluorescence, FDSS, MLSMR library, primary screen; Voltage-dependent T-type calcium channel subunit alpha-1H (Homo sapiens), O95180; Cav3.2-expressing cells; active compounds read low; B-score at 10 µM; hit rate 4% among 100,000;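 active = single-dose well whose peak fluorescence ratio is a statistical outlier from its plate by either plate-standardised score or position-corrected B-score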
hDAT+cocaine – changed hDAT dopamine uptake under cocaine IC80, either direction, primary screen, cocaine antagonist project, cell-based, LLC-PK1 hDAT, [14C]-dopamine uptake, MLSMR; Sodium-dependent dopamine transporter (Homo sapiens), Q01959; LLC-PK1 hDAT cells, [14C]-dopamine uptake with cocaine IC80; actives deviate in either direction; B-score at 10 µM; hit rate 1.3% among 110,000; AID 449768, 2010;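 active = Z score or B-score, a plate-position-corrected score, falls beyond the plate's 99.7% confidence bounds, in either direction; inactive = both scores lie inside the 99.7% bounds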;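 also: scored against the spread of the other compound wells on the same plate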
Starred values were filed as active, the others as inactive; . = not tested or not shown. The list is not random: actives were taken first. Their share in the collection is about 9.6%. Rule as the data show it, unless noted: active = inhibition above about 30%; inactive = the rest.

SMILES | PostGolgi ctrl | PostGolgi yeast | PLAP act | Cav32 inh | hDAT+cocaine
C=CCn1c(CSCc2ccc(Cl)cc2)nnc1SCC(=O)NCc1ccccc1 | 16 | 11 | 1.7 | -6.6* | 2
COC(=O)c1ccc(NC(=O)CN2CCN(c3ccc(Cl)cc3)CC2)cc1 | 16 | 44* | 1.1 | 1.1 | -0.91
N=C1/C(=C/c2cccs2)C(=O)N=C2SN=C(SCc3ccccc3)N12 | 7 | -4 | 1.1 | -7.7* | -0.92
COCCOC(=O)c1c(C)oc2ccc(NS(=O)(=O)c3ccccc3)cc12 | 14 | -6 | 1.2 | -2.8 | 2.1
N#CC1=C2SCC(O)(c3ccccc3)N2C(=O)CC1c1cccs1 (stereo not given) | 13 | -1 | 0.9 | -2 | -0.56
CC1CCCN(c2nc3c(c(=O)n(C)c(=O)n3C)n2CCSc2nc3ccccc3s2)C1 (stereo not given) | 20 | -6 | 1.8 | -6.9* | 1.8
Cc1cccc(NC(=O)C2=C(O)c3ccccc3N(C)S2(=O)=O)c1 | 1 | -24 | 1.2 | -1 | 2.5
CCCc1cc(-c2n[nH]c(C(=O)OCC)c2-c2cscn2)c(O)cc1O | 2 | 7 | 2.1* | 0.07 | 0.0029
O=C(O)c1sc2cc(C(F)(F)F)cnc2c1-c1ccccc1 | -12 | -7 | 1 | 0.058 | 0.64
CCOC(=O)C1=C(CCc2ccccc2)NC(=O)NC1c1ccc(C#N)cc1 (stereo not given) | . | . | . | -0.27 | 1.6
Cc1cc(C)n(-c2nc(-n3nc(C)cc3C)c3c4c(sc3n2)COC(C)(C)C4)n1 | 14 | 0 | 1.5 | . | .
O=c1[nH]cnc2c1sc1nc3c(c(-c4ccc(Cl)cc4)c12)CCC3 | 16 | 13 | 0.9 | 2 | -1.1
COCCNC(=O)C(c1cccs1)N(C(=O)Cn1nnc2ccccc21)c1ccc(OC)cc1 (stereo not given) | . | . | . | 0.68 | -1.3
COc1ccc(C2C(C#N)=C(C)NC3=C2C(=O)c2ccccc23)cc1 (stereo not given) | 4 | 25 | 1.1 | -1.1 | -0.38
CC(Sc1nc(N(C)C)nc(N2CCOCC2)n1)C(=O)Nc1ccccc1 (stereo not given) | -6 | -5 | 0.9 | -0.15 | 0.42
Cc1cccc(N2CCN(C(=O)Cc3ccc(Br)cc3)CC2)c1C | 46* | 18 | 0.9 | -1.5 | 0.034
Cc1ccc(-n2c(C)nc3c(cnn3-c3ccc(F)cc3)c2=O)cc1 | 6 | 4 | 0.9 | . | .
Oc1cccc(-c2nc3c4c(ncn3n2)-c2ccccc2CC42CCCC2)c1 | 22 | 3 | 0.9 | 0.53 | 1.4
N#Cc1cc2ccccc2nc1SCC(=O)Nc1ccc(S(=O)(=O)N2CCCC2)cc1 | 1 | -13 | 1.5 | -1.5 | 0.81
CC(=O)Nc1ccc(Oc2nc(C)cc(C)n2)cc1 | 2 | -1 | 1 | . | -0.26
COc1cccc(N2CCN(CC(=O)NCc3cccs3)CC2)c1 | -7 | -2 | 1.3 | 0.71 | 0.03
COc1cccc(OC)c1C(=O)NNC(=O)c1cccc(COc2ccc3c(c2)CCC3)c1 | 18 | -4 | 2* | . | .
CCCOc1cccc(NC(=O)c2c(-c3ccccc3)noc2C)c1 | 17 | -4 | 1 | -4.9* | 0.44
Cn1c2ccc(F)cc2c2ncn(CCN3CCOCC3)c(=O)c21 | 20 | 33* | 1.7 | 1.4 | -0.13
COc1cc(C(c2c(C)[nH][nH]c2=O)c2c(C)[nH][nH]c2=O)ccc1OS(=O)(=O)c1ccccc1 | -1 | 2 | 2.5* | -0.11 | -0.52
SMILES | PostGolgi ctrl | PostGolgi yeast | PLAP act | Cav32 inh | hDAT+cocaine
O=S(=O)(c1ccc(N2CCN(CCO)CC2)nc1)N1CCCCC1 | . | . | . | 0.59 | 0.0064
CCC(CC)C(=O)Nc1ccc(Cl)c(Cl)c1 | 7 | 17 | 0.9 | -5.2* | -0.21
Cc1nc(NCCc2ccc(S(N)(=O)=O)cc2)c2c3c(sc2n1)CCC3 | 2 | -4 | 0.9 | -0.41 | 0.72
CCOC(=O)CSc1nc2sc3c(c2c(=O)[nH]1)CC(C)(CC)OC3 (stereo not given) | -2 | 1 | 1.2 | -0.9 | -1.3
Cc1ccccc1NC(NC(=O)c1cccs1)C(Cl)(Cl)Cl (stereo not given) | 7 | 4 | 0.8 | -5.9* | -0.67
O=P(OC1CCCCC1)(OC1CCCCC1)C(O)c1ccc(Cl)cc1Cl (stereo not given) | 9 | -4 | 1.1 | -0.15 | 0.29
CC1=NN(/C(=N\c2nnc(C)s2)Nc2ccc(C(C)(C)C)cc2)[C@H](c2ccc(C)cc2)S1 | . | . | . | -5.6* | -0.027
N#CCSc1nnc(COc2cccc3ccccc23)n1-c1cccc(Cl)c1 | 54* | -10 | 1 | 0.77 | .
CC[C@@H](C)[C@H](NC(=O)OC(C)(C)C)c1nnc(S(=O)(=O)Cc2cc(C)ccc2C)o1 | 41* | 5 | 1.1 | -0.67 | 0.67
CCOC(=O)C1=C(CNCc2ccccc2Cl)NC(=O)NC1c1ccc2c(c1)OCO2 (stereo not given) | 39* | -7 | 0.9 | -0.023 | 0.37
COc1cc(C(=O)NCc2nnc(SCC(=O)N3CCc4ccccc43)o2)cc(OC)c1OC | 0 | 5 | 1.2 | . | .
CC1(OC(=O)c2cccs2)C(=O)C=C2C=C(C3CC3)OC=C2C1=O (stereo not given) | . | . | . | -2.8* | -0.35
CCOc1ccc(-c2nn(-c3ccccc3)cc2/C=C(\C#N)S(=O)(=O)c2ccccc2)cc1C | 5 | -7 | 1 | -3.1 | -0.93
CS(=O)c1nc(-c2ccc(Br)cc2)cc(-c2ccccc2)c1C#N (stereo not given) | 77* | -1 | 0.8 | -0.48 | 0.29
Cc1cc(C(=O)CN2C(=O)NC3(CCCc4ccccc43)C2=O)c(C)n1Cc1ccccc1 (stereo not given) | 12 | -7 | 1.5 | -4.4* | 1.6
Cc1cc(N2CCC(C(N)=O)CC2)nc(-c2ccccc2)n1 | 7 | -3 | 1 | 1.2 | 0.09
CCCC(=Nc1ccc(N)cc1)C1=C(O)C(C(=O)OC)C(C)(C)CC1=O (stereo not given) | -1 | 4 | 1 | -5.1* | -0.17
CSc1nc(C)cc(OCCNS(=O)(=O)c2cc(C)ccc2C)n1 | 7 | -12 | 0.8 | -0.057 | -0.044
CCOC(=O)Cc1nnc2c(Nc3ccccc3F)nc3nonc3n12 | 34* | -1 | 1 | 0.024 | -1
CC(=O)c1c(O)cc(=O)n(-c2ccccc2)c1-c1ccc(C)cc1 | -5 | -1 | 1.2 | 1.1 | -0.89
CCOCCn1c(SCc2cccc(C)c2)nc2c1c(=O)[nH]c(=O)n2C | 41* | 6 | 1.1 | 0.13 | 0.54
COc1ccc(OCCSc2nnc(CC(=O)Nc3cccc(Cl)c3Cl)n2C)cc1 | -1 | 16 | 1.5 | -4* | 0.57
c1ccc(Nc2cc(Nc3ccccc3)[nH]n2)cc1 | -1 | -2 | 0.9 | -0.99 | 2.2
COc1ccc(OCC(=O)N2CCN(c3nnc(-c4ccccc4)c4ccccc34)CC2)cc1 | 32* | -2 | 1.5 | -5.8* | 3*
CC(=O)C1=C(C)NC(SCc2cccc([N+](=O)[O-])c2)=C(C#N)C1c1ccco1 (stereo not given) | 8 | -5 | 0.8 | . | .
CCCSc1nc(C)c(CC(=O)O)c(=O)[nH]1 | 1 | -3 | 1 | 1.1 | -0.71
